# KDM5B inhibitor = blocks human KDM5B histone demethylase activity; 2.6% of 220,000 active; KDM5B demethylase, FDH-coupled NADH fluorescence (FDH is formaldehyde dehydrogenase); Q9UGL1; Potency, µM (doses to about 57.7 µM), usual class: inhibitors; active means well fitted inhibition curve with a large enough effect; inconclusive means small, poorly fitted or top-dose-only effect; inactive means no such curve, though single readings can be large or run the other way; further: potency means the concentration at half of the fitted maximal effect; 0% is about no effect; nearly all actives have a fitted effect of over 70% in size
#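 Measured: NADH fluorescence change, 30 min, RT. System: KDM5BΔAP 200 nM final, H3K4me3 peptide, α-KG, Fe(II), ascorbate, NAD⁺ plus FDH, pH 7.5 HEPES. Compounds: titrated, 10 min pre-incubation with enzyme.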
# IP6K1 inhibitor = blocks human inositol hexakisphosphate kinase 1; AID 1645851; activity change, % (series mostly up to about 58 µM); Q92551; IP6K1 kinase, ADP-Glo luminescence, 2 h; stronger effect = lower value; 0.81% of 140,000 active; in the data active means activity change below about -25%; further: on the % scale 0 is the no-effect control and ±100 the full control effect
# Target sequence (Q92551 whole entry, looked up): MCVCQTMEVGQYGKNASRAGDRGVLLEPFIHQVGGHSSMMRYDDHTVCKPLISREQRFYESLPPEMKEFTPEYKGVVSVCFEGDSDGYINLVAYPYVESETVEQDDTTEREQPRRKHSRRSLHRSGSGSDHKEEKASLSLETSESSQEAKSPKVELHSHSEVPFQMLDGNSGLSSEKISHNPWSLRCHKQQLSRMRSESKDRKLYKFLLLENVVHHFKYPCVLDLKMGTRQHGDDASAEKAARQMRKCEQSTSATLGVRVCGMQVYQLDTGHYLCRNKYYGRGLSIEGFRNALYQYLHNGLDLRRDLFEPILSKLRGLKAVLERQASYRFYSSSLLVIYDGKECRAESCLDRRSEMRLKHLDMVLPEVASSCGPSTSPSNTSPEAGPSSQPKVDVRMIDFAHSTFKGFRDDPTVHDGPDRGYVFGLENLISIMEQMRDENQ
#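 ADP-Glo luminescence measures ADP made by human IP6K1 during a 2 h RT reaction with ATP/IP6 (mix at 1.3 mM/130 uM); top library doses 57.5 and 19.1 uM final.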
# An asterisk follows results filed as active; i = inactive; ? = inconclusive; . = no result shown; ! = repeats disagree. Most compounds without a hit are left out; they make up all but 2.7% or so of the library.
SMILES,KDM5B inhibitor,IP6K1 inhibitor
O=C(Cc1cccc(Cl)c1)NC1CN(c2ccnc3ccnn23)C1,.,-6
COCCN1CCC2(C1)CN(C)c1ccc(C(=O)NCCOc3ccccc3)cc12 (stereo unspecified),?,16
Cc1ccc(-c2cc(C(=O)NC3CCCCC3)c3ccccc3n2)cc1,i,.
COCCCNC(=O)c1ccc2nccn2c1,.,5
Cc1ccc(Nc2ccnc(N3CCC(C(=O)NCC4CC4)CC3)n2)cc1,.,1
Cc1onc(-c2ccccc2)c1C(=O)NC(C)CCc1ccccc1 (stereo unspecified),i,.
Cc1ccccc1-c1nc2cnccn2c1NCCC(=O)N1CCCCC1,25µM*,23
O=[S+]([O-])(NC1CCN(Cc2cccc(-c3cccs3)c2)CC1)c1ccccc1,.,-1
CC(=O)N1CCCC2(C1)C(=NC1CCCC1)NC(=O)N2c1cc(F)cc(F)c1 (stereo unspecified),i,9
Cc1cc(C)cc(C(=O)NC(C)C(=O)N2CCN(c3ccccn3)CC2)c1 (stereo unspecified),?,7
O=S(=O)(NCC1Cn2cccc2CN1Cc1cccnc1)c1ccc(F)cc1 (stereo unspecified),28µM*,-10
CC1(COc2ccccc2)COc2ccc(C(=O)NCc3cccc(F)c3)cc2N1 (stereo unspecified),32µM*,5
Cn1nc(C(=O)N2CCc3nc4cc[nH]n4c(=O)c3C2)c2ccccc21,32µM*,6
Cc1ccc(F)c(NC(=O)c2cc3c(N4CCSCC4)nc(C)cn3n2)c1,32µM*,-10
C=CCOCC(O)CN1CCC(=O)N(Cc2ccccc2)Cc2c1ccc(OC)c2OCC=C (stereo unspecified),.,-5
COc1ccc(CNC(=O)Cn2c(=O)c3c(ncn3C)n(C)c2=O)cc1,i,.
Cn1cc(-c2cccc(COc3ccc4c(cnn4CC[S+](C)(=O)[O-])c3)c2)cn1,i,1
COCCn1c(N2CCC(C(N)=O)CC2)nc2c1c(=O)n(C)c(=O)n2C,i,.
O=C(NCCC(=O)N1CCCC1)c1cc(=O)[nH]c2ccccc12,i,.
Cn1ncc2c(C(=O)NC3CCCC3)cc(-c3cccc(F)c3)nc21,.,20
CCCC(O)CN1CCC(=O)N(C2CCCC2)Cc2ccccc21 (stereo unspecified),.,6
C=CCOc1ccc(C(N)=O)cc1,i,.
O=C(Cc1ccc(F)cc1)N1CCC(c2nc3c(nnn3Cc3ccccc3F)c(=O)[nH]2)CC1,i,.
O=c1cc(-c2ccncc2)oc2c(-c3ccc(CO)cc3)nccc12,35µM*,-8
NC1CCc2nn(CC(=O)NCc3ccc4c(c3)OCO4)c(=O)n2CC1 (stereo unspecified),10µM*,-13
SMILES,KDM5B inhibitor,IP6K1 inhibitor
CC1=C[C@@H](CNC(=O)CC(C)(C)C)[C@H](C(C)C)C[C@H]1CC(=O)O,28µM*,3
COCCNC(=O)C1(C)CCc2cnc(Nc3ccccc3)nc21 (stereo unspecified),i,-4
COCCNC(=O)N[C@@H]1CN(Cc2ccccc2)C[C@H]1CN(C)C,i,0
Cc1noc(C)c1-c1cc2c(cc(C)n2C)c(-c2cccc(O)c2)n1,?,-14
Cc1ccc(C(=O)NCc2nnc3cc(-c4nc(C)no4)ccn23)cc1,11µM*,9
CN(Cc1ccccc1)C(=O)c1ccc2c(c1)NC(C)(COc1ccccc1)CO2 (stereo unspecified),40µM*,11
Cc1noc(C)c1-c1cc2c(cc(C)n2C)c(-c2cccc([S+](C)(=O)[O-])c2)n1,25µM*,-9
CC(C)CNc1ccc2nncn2n1,?,-3
Cc1ccc(C(=O)N2CCN(c3nnc4ccccn34)CC2)cc1,28µM*,18
O=C(Cc1c[nH]c2ccccc12)Nc1ccc2ccccc2c1,i,.
CCC(C)(C)C1CCc2c(sc(NC(=O)CC(C)C)c2C#N)C1 (stereo unspecified),i,.
CC1(COc2ccccc2)COc2ccc(C(=O)NCCc3cnc[nH]3)cc2N1 (stereo unspecified),35µM*,-4
COc1ccc(NC(=O)O[C@@H]2CO[C@H]3[C@@H]2OC[C@@H]3Nc2nccc(-c3cccc(F)c3)n2)cc1,?,4
COc1cc(-c2nc(-c3c(C)noc3C)cc3[nH]c(C)cc23)ccn1,32µM*,-17
COCCN1CCCC[C@]2(C[C@H](CO)[C@H](c3ccccc3)N2C(=O)OCC(C)C)C1=O,.,-3
CCC(C)NC(=O)Cc1csc2nc(C)c(-c3cc(C)n(-c4ccc(C)cc4)n3)c(=O)n12 (stereo unspecified),28µM*,25
O=C(COc1ccc(F)cc1)Nc1ccc(-c2nc3ccccc3o2)cc1,i,.
CN(C)Cc1nnc(C2CC(NC(=O)c3ccc4c(c3)CCC4)C2)n1C (stereo unspecified),i,18
CCN(CC)c1cc(CCC(=O)NCc2ccccc2OC)ccn1,25µM*,-1

# From PubChem BioAssay
